Sampled rows, rich in hits. Any-hit rate of the full collection: about 3%.
TRAIL sens C8: sensitizes caspase-8 expressing cells to TRAIL | NB7+C8 cells + TRAIL, ATPlite viability luminescence | inhibition (viability loss, TRAIL sensitization), % at 10 µM | 360,000 compounds, 1% hits | AID 624354;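 active means compounds causing at least 50% loss of cell viability in the single-dose screen, relative to plate controls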
SENP8 block-1: SENP8 protease inhibition. Q96LD8. purified SENP8, Z-RLRGG-aminoluciferin cleavage, luminescence. inhibition, % at 10 µM. 330,000 compounds, 1.2% hits; in the data active means inhibition above about 50%
Target sequence (Q96LD8 whole entry, looked up): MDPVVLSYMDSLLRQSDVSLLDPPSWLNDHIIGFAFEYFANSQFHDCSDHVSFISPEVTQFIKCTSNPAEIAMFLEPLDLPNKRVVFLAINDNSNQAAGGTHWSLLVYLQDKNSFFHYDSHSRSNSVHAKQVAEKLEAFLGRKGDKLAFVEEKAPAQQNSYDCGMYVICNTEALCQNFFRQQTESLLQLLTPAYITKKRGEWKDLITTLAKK
SENP6 inh: SENP6 protease inhibition; Q9GZR1; Recombinant SENP6 catalytic domain, aminoluciferin luminescence; inhibition, % at 10 µM; 330,000 compounds, 1.8% hits; AID 2599;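 active means inhibition above about 50% at the single tested dose, limit read from the data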;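 further: plate controls were DMSO wells with enzyme for no effect and DMSO wells lacking enzyme for full effect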
SENP7 inh: SENP7 protease inhibition. Q9BQF6. recombinant SENP7, Z-RLRGG-aminoluciferin luminescence, 40 min. inhibition, % at 5 µM. 330,000 compounds, 1.5% hits. AID 434973;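 active means inhibition above about 50% at the single test dose, limit read from the data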;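 further: plate controls were DMSO with enzyme for no effect and no enzyme buffer wells for full effect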
Target sequence (Q9BQF6 706-1050 limits assumed): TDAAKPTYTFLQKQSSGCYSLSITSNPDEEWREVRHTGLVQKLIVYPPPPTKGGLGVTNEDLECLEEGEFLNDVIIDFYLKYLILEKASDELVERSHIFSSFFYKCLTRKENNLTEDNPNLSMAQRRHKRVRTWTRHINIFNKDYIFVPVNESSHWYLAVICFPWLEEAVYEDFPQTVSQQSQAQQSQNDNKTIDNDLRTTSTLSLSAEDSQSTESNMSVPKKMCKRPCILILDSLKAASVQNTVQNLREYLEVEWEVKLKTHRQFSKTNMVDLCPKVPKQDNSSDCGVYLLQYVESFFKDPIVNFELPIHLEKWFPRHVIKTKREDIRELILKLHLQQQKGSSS
SENP8 block-2: inhibitors of human SENP8 protease; Q96LD8; recombinant SENP8, Nedd8 substrate fluorescence; inhibition, % at 20 µM; 360,000 compounds, 0.64% hits; AID 602440; in the data active means inhibition mostly above about 40%, no sharp cut-off; inactive means mostly below about 27%
PPC-1+TRAIL kill: PPC-1 cancer cell killing with TRAIL present | PPC-1 cells + TRAIL, ATPLite viability luminescence | cell killing (% activity), % at 4 µM or 5 µM | 220,000 compounds, 0.41% hits;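 active means cell killing above 50% in the first pass at 4 µM, then a duplicate retest at 5 µM averaging 50% or more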;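 further: plate controls were cells with TRAIL plus DMSO for no effect and medium-only wells lacking cells for full effect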
Active calls of the source: *; i = inactive; . = not tested or not shown.

SMILES | TRAIL sens C8 | SENP8 block-1 | SENP6 inh | SENP7 inh | SENP8 block-2 | PPC-1+TRAIL kill
COc1cc(NC(=O)c2c(F)c(F)c(F)c(F)c2F)c(OC)cc1Cl | 76* | 1 | 7 | 3 | -3 | 6
O=C(O)c1ccc([N+](=O)[O-])c2c1C(=O)c1ccccc1C2=O | -11 | -6 | -7 | -4 | 18 | .
O=[N+]([O-])c1ccc(CCNc2cccc3ccccc23)c([N+](=O)[O-])c1 | 0 | 36 | 55* | 12 | -25 | 7
O=C(N/N=C\c1cccc(OC(=O)c2ccco2)c1)c1ccc2c(c1)OCO2 | 86* | 2 | 30 | 14 | 13 | 53*
CCN(CC)CCNc1ccc(CO)c2sc3ccccc3c(=O)c12 | 12 | 8 | 15 | 6 | 15 | 25
CC(C)c1ccc(-n2c(-c3ccccc3)c[n+]3c2CCc2ccccc2-3)cc1 | 53* | . | . | . | -26 | 48
O=C(c1ccco1)N1CCN(C2=NS(=O)(=O)c3ccccc32)CC1 | -26 | -4 | -34 | -4 | 19 | -4
O=C1Nc2ccccc2/C1=N\N=C\c1ccc(O)c(O)c1 | 57* | -14 | -11 | -13 | 57* | 30
CC(=O)Nc1ccc(S(=O)(=O)Nc2c(NC3CCCCC3)c3ccccc3oc2=O)cc1 | 11 | -1 | -5 | 8 | -30 | .
COc1ccc(CN2C(=NC(=O)c3ccccc3)SC3CS(=O)(=O)CC32)cc1 (stereo unspecified) | 15 | -8 | -8 | -19 | 8 | .
Cc1ccc2nc(-c3ccc(NC(=O)CSc4nccc(=O)[nH]4)cc3)sc2c1 | 47 | 8 | 81* | 69* | -362 | 28
CN(C)CCNC(=O)c1cccc(-c2cc(NC=O)c3ncc(-c4cccc(C(F)(F)F)c4)n3c2)c1 | 79* | . | . | . | -312 | .
N#C/C(=N/Nc1ccc(OC(F)(F)F)cc1)C(N)=S | 38 | 49 | 79* | -55 | 46* | 1
C/C(=N/NC(=O)c1cc2ccccc2cc1O)c1ccco1 | 55* | 52* | 74* | 47 | -74 | .
CCOC(=O)c1c(C)n(C)c2ccc(OC(=O)c3ccco3)cc12 | -16 | 3 | -5 | 6 | 22 | 5
Cc1ccc(NC(=O)NC(=O)COc2c(F)c(F)cc(F)c2F)c(C)c1 | -7 | -7 | -4 | 3 | 15 | .
OC(c1ccccc1)(c1ccccc1)C1CCN(CCCOc2ccc3c(c2)CCCC3)CC1 | 66* | . | . | . | 13 | .
CCS(=O)(=O)Nc1ccc(C2=NN(S(=O)(=O)CC)C(c3cccs3)C2)cc1 (stereo unspecified) | 12 | -1 | 6 | 4 | -172 | .
Nc1nnnn1/N=C/C(Br)=C/c1ccccc1 | 59* | -2 | -5 | 7 | 15 | 8
CC1(C)CCc2cc(S(=O)(=O)N3CCN(S(=O)(=O)c4c(F)cccc4F)CC3)ccc2O1 | 0 | -3 | -2 | 7 | -5 | .
COC(=O)c1ccccc1NC(=S)NC(=O)c1ccc2c(c1)OCO2 | 11 | 0 | 5 | -6 | -394 | .
C#CCOCCOCCOCCNc1nc(N2CCN(C(=O)CCCCCCCCCCNC(=O)[C@H](CCCCN)n3cc(C[C@@H](C)CC)nn3)CC2)nc(N2CCN(C(=O)CCCCCCCCCCNC(=O)[C@H](CCCN=C(N)N)n3cc(C[C@@H](C)CC)nn3)CC2)n1 | 94* | -40 | -124 | -4 | 10 | .
O=[N+]([O-])c1cc(S(=O)(=O)N2CCCCCC2)ccc1Cl | -4 | -3 | -11 | 0 | 7 | 56*
CCOc1ccc(C(C)=O)cc1COC(=O)c1ccccc1C(=O)N(C)Cc1ccccc1 | 8 | -3 | -15 | 2 | 2 | .
FC(F)(F)c1cccc(CC2CN(Cc3ccccc3)Cc3ccccc3N2c2cc(Cl)cc(Cl)c2)c1 (stereo unspecified) | 60* | . | . | . | 4 | .
SMILES | TRAIL sens C8 | SENP8 block-1 | SENP6 inh | SENP7 inh | SENP8 block-2 | PPC-1+TRAIL kill
Cn1c(=O)n(Cc2ccc(F)cc2)c(=O)c2c1nc1n2CCCN1C1CCCCC1 | 21 | -4 | 4 | 5 | 34 | -1
COc1ccccc1N(Cc1ccccc1)S(=O)(=O)c1cccc(C(=O)Nc2ncccc2C)c1 | 12 | 1 | -9 | 4 | 10 | .
CCOC(=O)c1c(C)[nH]c(N=Nc2ccccc2Cl)c1C | -9 | 17 | -2 | 31 | 35 | 24
CC(C)Cc1nc2oc3c(Cl)ncnc3c2c2c1CCCC2 | 67* | -11 | -21 | 10 | 22 | 3
C[C@H](C(=O)O)c1cccc(C(=O)c2ccccc2)c1 | -4 | 1 | -12 | 6 | 19 | .
COc1ccccc1NS(=O)(=O)c1cn(C)cn1 | -8 | 3 | 1 | 0 | 20 | .
CC(C)C(=O)N1CCN(c2ccc(NC(=O)c3ccc([N+](=O)[O-])o3)cc2Cl)CC1 | 67* | . | . | . | 32 | 37
CC(=O)c1ccc(NC(=O)CSc2nc(N)c3cc4c(nc3n2)CCCC4)cc1 | 52* | 0 | 23 | 1 | -276 | 23
O=C(Nc1ccc(OCC(=O)N2CCOCC2)cc1)c1ccccc1F | 61* | 2 | 2 | 0 | 20 | .
Clc1ccc(OCc2nc(-c3ccc(Br)o3)no2)cc1 | 2 | 0 | -4 | -5 | 19 | -5
O=C(OCn1ncc(Cl)c(Cl)c1=O)c1ccccc1Cl | 87* | . | . | . | 1 | 23
CCCCCCc1cc2cc(S(=O)(=O)c3ccc(F)c(Cl)c3)c(=O)oc2cc1O | 52* | 5 | 10 | 5 | -277 | 7
O=C(NCCO)c1ccc2c3n(nc2c1)-c1ccc(Cl)cc1CO3 | 24 | -1 | 5 | -6 | -86 | 7
Cc1ccc(Nc2n[nH]c(C)c2[N+](=O)[O-])cc1 | -5 | -11 | -7 | -3 | 25 | 33
O=C(CCl)N1CCN(S(=O)(=O)c2ccc3ccccc3c2)CC1 | 81* | 5 | -10 | 5 | 9 | .
Cc1ccc(NC(=O)Cn2ncc(Cl)c(Cl)c2=O)cc1S(=O)(=O)N1CCCCC1 | 79* | -5 | -10 | 6 | 19 | .
O=C(NCc1ccccc1Cl)c1cccc2c1C(=O)c1ccc(-c3ccc(OC(F)(F)F)cc3)cc1S2(=O)=O | 54* | -1 | 2 | 1 | 2 | .
COc1ccc(-c2nsc3c(SCc4ccccc4)ncnc23)cc1 | -5 | -8 | 21 | 4 | -398 | 8
O=C(Cc1csc(NC(=O)Nc2ccc(Cl)cc2)n1)NC1CCCC1 | 25 | -13 | -12 | 3 | 2 | .
O=C1CN(C(=O)Cn2ncc(Cl)c(Cl)c2=O)c2ccccc2N1 | 94* | . | . | . | 19 | 38
CC1CC(=O)Nc2ccc([N+](=O)[O-])cc2N1C (stereo unspecified) | 0 | 2 | 0 | -1 | 14 | -10
COc1ccc2oc(-c3ccc(NC(=O)c4ccc(N5CCOCC5)c([N+](=O)[O-])c4)cc3)nc2c1 | 50* | -10 | -6 | -1 | 18 | 14
CC(C)(C)c1ccc(O)c(/C=N\O)c1 | 72* | -15 | -15 | -2 | 12 | -23
Nc1ccn([C@@H]2O[C@H](CNCc3ccc(OCC(=O)Nc4nccs4)cc3)[C@@H](O)[C@H]2O)c(=O)n1 | -6 | . | . | . | 11 | .
CSc1ncc(Cl)c(C(=O)Nc2ccc(C)c(C)c2)n1 | -6 | -17 | -14 | -15 | 20 | .
Cc1nc(-c2ccc(NC(=O)C3CC3)cc2)cs1 | 32 | -21 | -15 | -15 | 5 | .
CCCS(=O)(=O)NC(=O)C1(C)CCN(C(=O)c2ccc(C(F)(F)F)cc2)C1 (stereo unspecified) | -12 | . | . | . | 22 | .
Cc1cc2cc(CCNS(=O)(=O)c3ccc(F)cc3)c(=O)[nH]c2cc1C | -1 | 2 | -1 | 12 | -114 | .
